These results are taken from PubChem BioAssay (Tox21).

A short description of test [1]: qHTS RealTime-Glo MT Cell Viability Assay in HepG2 cells - 16 hour (AID 1224885). Note: nearly all actives have a fitted effect of over 50% in size. Note: potency is the fitted concentration of half-maximal effect. A digest of the protocol:
(§1)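 Cell number in HepG2 cultures estimated from NanoLuc luminescence generated by metabolic reduction of a prosubstrate by living cells. The homogeneous, nonlytic format allowed repeated reads at 0, 8, 16, 24, 32 and 40 h of compound exposure.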

Test [2] in a line: qHTS RealTime-Glo MT Cell Viability Assay in HEK293 cells - 24 hour (AID 1224886). For activity change, negative = cytotoxicity: top concentration of the series differs between compounds. Note: nearly all actives have a fitted effect of over 50% in size. Note: potency is the fitted concentration of half-maximal effect. A digest of the protocol: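 Homogeneous bioluminescent viability format in HEK293 cells (600 cells/well). Following 5 h at 37 C/5% CO2, 23 nL compound was pintooled; the signal was measured repeatedly during 40 h incubation.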
A short description of test [3]: qHTS RealTime-Glo MT Cell Viability Assay in HEK293 cells - 8 hour (AID 1224887). For activity change, negative = cytotoxicity: top concentration of the series differs between compounds. Note: nearly all actives have a fitted effect of over 50% in size. Note: potency is the fitted concentration of half-maximal effect. A digest of the protocol:
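Measured as luminescence from the same continuously cultured HEK293 wells at successive time points (0, 8, 16, 24, 32, 40 h) after compound addition. Reagent present from seeding; dosing at 5 h; incubation 37 C.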
On the technique in general: qHTS replaces the single test concentration by a dilution series.

A short description of test [4]: A CellTox Green Cytotoxicity Assay to monitor cytotoxicity in HEK293 cells - 16 hour (AID 1224888). Note: nearly all actives have a fitted effect of over 35% in size. A digest of the protocol:
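Homogeneous no-lysis format: HEK293 cell suspension mixed with CellTox Green reagent, seeded, incubated 5 h at 37 C/5% CO2, then dosed by pintool with compound in DMSO.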

The nature of test [5]: qHTS RealTime-Glo MT Cell Viability Assay in HepG2 cells - 0 hour (AID 1224889). Note: nearly all actives have a fitted effect of over 50% in size. In short, it runs like this:
as §1

Test [6] is described as follows: A CellTox Green Cytotoxicity Assay to monitor cytotoxicity in HepG2 cells - 8 hour (AID 1224890). Note: nearly all actives have a fitted effect of over 45% in size. Note: potency is the fitted concentration of half-maximal effect. A digest of the protocol: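 Fluorescent DNA-binding dye, 600 HepG2 cells/well, 5 h preincubation then compound in DMSO; same plates read at 0–40 h, 37 C.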
Test [7] is described as follows: qHTS assay to identify small molecule antagonists of the androgen receptor (AR) signaling pathway using the MDA cell line in the presence of 0.5 nM R1881 - cell viability counter screen (AID 1259242). Note: nearly all actives have a fitted effect of over 45% in size. Note: potency is the fitted concentration of half-maximal effect. In short, it runs like this:
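Human breast carcinoma MDA-kb2 cells, cultured without CO2, receive compounds alongside 0.5 nM (final) R1881 agonist. After 16 hr at 37C, viability is taken as live-cell protease signal.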

Test [8] deals with Androgen receptor (Homo sapiens) (UniProt P10275). The test can be described thus: qHTS assay to identify small molecule antagonists of the androgen receptor (AR) signaling pathway using the MDA cell line in the presence of 0.5 nM R1881 (AID 1259243). Note: nearly all actives have a fitted effect of over 50% in size. Note: potency is the fitted concentration of half-maximal effect. A digest of the protocol: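 Cells: MDA-kb2 (MMTV-luc). Stimulus: 0.5 nM R1881. Time: 16 hr, 37C, no CO2. Detection: ONE-Glo luminescence after 30 min at RT.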

The target in test [9] is Estrogen receptor (Homo sapiens) (UniProt P03372). The test can be described thus: qHTS assay to identify small molecule antagonists of the estrogen receptor alpha (ER-alpha) signaling pathway using the BG1 cell line in the presence of 0.1 nM 17-beta-estradiol (AID 1259244). Note: nearly all actives have a fitted effect of over 50% in size. Note: potency is the fitted concentration of half-maximal effect. In short, it runs like this: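 Seeding of stripped-serum-adapted VM7Luc4E2 cells, 24 h attachment, compound transfer, then 0.1 nM final 17beta-estradiol; after 22 h incubation, ONE-Glo reagent and luminescence reading.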

Test [10] can be described thus: qHTS assay to identify small molecule HDAC inhibitors (AID 1259364).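 Note: wild-type HCT-116 cells with endogenous class I/II HDAC activity; top concentration of the series differs between compounds; nearly all actives have a fitted effect of over 45% in size.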 A digest of the protocol: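 After a 2 hr compound incubation (37C, 5% CO2), HCT-116 cells seeded at 1,500/well the day before received HDAC-Glo reagent; signal read as luminescence after 30 min at room temperature.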
Test [11] can be described thus: qHTS assay to identify small molecule HDAC inhibitors - cell viability counter screen (AID 1259365). In short, it runs like this:
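Luminescence from CellTiter-Glo, developed 30min at room temperature, reports viability of wild-type HCT-116 cells treated 2hr with compounds at 37 C and 5% CO2 after overnight plating.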

A short description of test [12]: qHTS assay to identify small molecule agonists of the sonic hedgehog signaling (Shh) pathway - cell viability counter screen (AID 1259366). Note: nearly all actives have a fitted effect of over 50% in size. Note: potency is the fitted concentration of half-maximal effect. In short, it runs like this: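 Cytotoxicity counter screen run in the same wells as the Shh reporter assay. NIH/3T3 cells carrying a Gli1 response element–driven luciferase were treated with DMSO-dissolved compounds for 24hr, and live-cell protease activity was measured with CellTiter-Fluor.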

Test [13] can be described thus: qHTS assay to identify small molecule antagonists of the sonic hedgehog signaling (Shh) pathway - cell viability counter screen (AID 1259367). Note: nearly all actives have a fitted effect of over 55% in size. Note: potency is the fitted concentration of half-maximal effect. In short, it runs like this: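 CellTiter-Fluor signal in conditioned medium-stimulated 3T3 Gli1-Luc cells, 23 hr compound exposure, 37C.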
A short description of test [14]: qHTS assay to identify small molecule agonists of the sonic hedgehog signaling (Shh) pathway (AID 1259368; calls by dose curve;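 note: NIH/3T3-derived 3T3Gli1-Luc cells carrying a stable Gli1-driven firefly luciferase reporter; series mostly up to about 92 µM; nearly all actives have a fitted effect of over 15% in size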). In short, it runs like this:
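Stable NIH/3T3 Gli1-Luc reporter clone; 24 hr cpd exposure after a 4 hr settling period; luminescence endpoint.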

Test [15] in a line: qHTS assay to identify small molecule antagonists of the estrogen receptor alpha (ER-alpha) signaling pathway using the BG1 cell line in the presence of 0.1 nM 17-beta-estradiol - cell viability counter screen (AID 1259241). Note: nearly all actives have a fitted effect of over 40% in size. In short, it runs like this:
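VM7Luc4E2, 4,000 cells/well, phenol red-free medium + 10% charcoal-stripped FBS; 24 hr plating; cpd + 0.1 nM E2 final, 22 hr 37C/5% CO2; CellTiter-Fluor 30 min, fluorescence.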

In test [16] the target is Estrogen receptor beta (Homo sapiens) (UniProt Q92731). In words: qHTS assay to identify small molecule antagonists of the estrogen receptor beta (ER-beta) signaling pathway (AID 1259378; active = well fitted inhibition curve with a large enough effect in the signal ratio in the repeat runs, not every such curve was filed as active; the % refers to the signal ratio; note: potency is the fitted concentration of half-maximal effect). A digest of the protocol: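 Antagonist mode: compounds added to beta-lactamase reporter HEK293T ER-beta-UAS cells stimulated with E2 (1nM final), 16 hr at 37C. LiveBLAzer B/G FRET substrate, 2 hours room temperature, fluorescence read-out.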

Test [17] shares this target. In words: qHTS assay to identify small molecule agonists of the estrogen receptor beta (ER-beta) signaling pathway (AID 1259377; active = well fitted activation curve with a large enough effect in the signal ratio in the repeat runs, not every such curve was filed as active; the % refers to the signal ratio). A digest of the protocol:
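HEK293T ER-beta-UAS-bla; 2% charcoal-stripped FBS; cells pre-incubated 6 hr, compound 16 hr, 37C/5% CO2; LiveBLAzer B/G FRET substrate 2 h RT; fluorescence intensity read.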

The nature of test [18]: qHTS assay to identify small molecule antagonists of the sonic hedgehog signaling (Shh) pathway (AID 1259369; calls by dose curve; note: nearly all actives have a fitted effect of over 45% in size; note: potency is the fitted concentration of half-maximal effect). In short, it runs like this:
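Gli1 transcriptional reporter (firefly Luc) in NIH/3T3 background, conditioned-medium activated. 24hr exposure, luminescence endpoint.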

Unmarked numbers belong to inactive results. Inconclusive results are not listed. Activity calls are given as the source filed them. Unless noted, calls come from the whole dose curve; as a rule, active = well fitted curve in the direction sought with a large enough effect in the repeat runs; inconclusive = weak or mixed curves; inactive = no such curve, though single readings can be large; an effect the other way counts as inactive or inconclusive.
% is set by controls: 0 for no effect and ±100 for the full control effect.

Sequence of Estrogen receptor beta (Homo sapiens) (Q92731 whole entry, looked up): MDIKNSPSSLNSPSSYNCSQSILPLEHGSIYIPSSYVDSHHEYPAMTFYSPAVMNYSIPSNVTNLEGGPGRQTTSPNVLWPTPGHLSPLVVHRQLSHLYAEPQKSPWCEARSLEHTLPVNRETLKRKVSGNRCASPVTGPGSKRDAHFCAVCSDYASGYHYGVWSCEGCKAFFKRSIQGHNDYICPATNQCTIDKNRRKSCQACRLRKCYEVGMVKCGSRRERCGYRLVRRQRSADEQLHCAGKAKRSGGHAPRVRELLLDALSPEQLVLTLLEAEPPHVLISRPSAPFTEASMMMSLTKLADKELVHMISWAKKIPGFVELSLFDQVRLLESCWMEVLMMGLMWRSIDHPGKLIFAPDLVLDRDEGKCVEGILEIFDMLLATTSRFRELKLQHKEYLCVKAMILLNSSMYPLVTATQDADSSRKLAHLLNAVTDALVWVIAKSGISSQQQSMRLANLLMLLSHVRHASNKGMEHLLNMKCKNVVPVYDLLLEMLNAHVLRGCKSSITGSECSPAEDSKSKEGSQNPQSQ
Sequence of Estrogen receptor (Homo sapiens) (P03372 whole entry, looked up): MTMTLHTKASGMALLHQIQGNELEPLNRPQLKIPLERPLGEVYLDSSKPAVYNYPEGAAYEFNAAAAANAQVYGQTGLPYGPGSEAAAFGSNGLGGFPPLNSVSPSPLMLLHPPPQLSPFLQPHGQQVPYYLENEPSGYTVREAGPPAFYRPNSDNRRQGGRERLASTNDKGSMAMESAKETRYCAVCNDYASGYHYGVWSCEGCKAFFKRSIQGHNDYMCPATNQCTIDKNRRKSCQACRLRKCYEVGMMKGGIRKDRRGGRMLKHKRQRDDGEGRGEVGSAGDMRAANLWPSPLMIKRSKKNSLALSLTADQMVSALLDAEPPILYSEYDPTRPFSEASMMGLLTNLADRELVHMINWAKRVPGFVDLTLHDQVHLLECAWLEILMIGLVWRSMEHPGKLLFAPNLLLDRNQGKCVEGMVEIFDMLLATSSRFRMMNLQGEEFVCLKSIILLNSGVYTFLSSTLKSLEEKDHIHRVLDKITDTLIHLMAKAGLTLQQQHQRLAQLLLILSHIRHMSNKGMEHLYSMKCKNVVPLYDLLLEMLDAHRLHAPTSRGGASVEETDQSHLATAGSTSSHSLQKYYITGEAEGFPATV
Sequence of Androgen receptor (Homo sapiens) (P10275 whole entry, looked up): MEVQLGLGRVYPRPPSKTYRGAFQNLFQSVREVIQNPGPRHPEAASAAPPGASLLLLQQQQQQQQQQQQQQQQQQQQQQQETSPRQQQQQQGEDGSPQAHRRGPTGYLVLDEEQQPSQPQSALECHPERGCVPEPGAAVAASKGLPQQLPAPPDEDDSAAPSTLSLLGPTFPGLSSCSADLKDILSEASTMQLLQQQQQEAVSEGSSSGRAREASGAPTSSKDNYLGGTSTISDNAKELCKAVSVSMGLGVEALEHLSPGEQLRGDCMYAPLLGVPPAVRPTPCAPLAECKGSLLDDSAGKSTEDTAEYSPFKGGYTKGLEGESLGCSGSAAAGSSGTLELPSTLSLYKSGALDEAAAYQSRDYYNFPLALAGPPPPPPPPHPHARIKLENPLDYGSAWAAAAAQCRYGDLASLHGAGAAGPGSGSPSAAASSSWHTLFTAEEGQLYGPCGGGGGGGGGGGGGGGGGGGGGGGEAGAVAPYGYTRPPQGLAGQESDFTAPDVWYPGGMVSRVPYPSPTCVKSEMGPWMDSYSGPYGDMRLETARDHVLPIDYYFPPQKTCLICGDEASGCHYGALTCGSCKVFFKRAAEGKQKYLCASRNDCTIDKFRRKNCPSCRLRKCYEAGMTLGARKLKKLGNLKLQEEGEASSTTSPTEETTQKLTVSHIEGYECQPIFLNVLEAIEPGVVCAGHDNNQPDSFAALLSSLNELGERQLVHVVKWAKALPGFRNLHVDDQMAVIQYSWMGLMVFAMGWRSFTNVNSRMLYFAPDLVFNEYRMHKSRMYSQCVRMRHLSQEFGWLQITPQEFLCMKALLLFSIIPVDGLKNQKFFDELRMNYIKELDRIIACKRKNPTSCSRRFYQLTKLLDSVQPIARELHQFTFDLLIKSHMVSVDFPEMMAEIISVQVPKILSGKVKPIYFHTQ

Regarding `C/C(=N\[Si](C)(C)C)O[Si](C)(C)C`, the Potency entry in [1], in [2], in test [3], in [4], in [5] and in test [6] was “inactive” in each case. The Potency result in test [7], in test [8], in test [9], in [10], in test [11] and in [12] was “inactive” throughout. Further, the Potency result in test [13] and in test [14] was “inactive” in each case.

As for `CC/C=C\C/C=C\C/C=C\CCCCCCCC(=O)OC`, the Potency entry in test [1], in test [2], in test [3], in test [4], in test [6] and in test [7] was “inactive” throughout. Besides, the Potency entry in test [9], in test [10], in [11] and in test [14] was “inactive” throughout.

As to `CN[C@H]1CC[C@@H](c2ccc(Cl)c(Cl)c2)c2ccc(S(N)(=O)=O)cc21`, the Potency in [1] was 43.6 µM (active); in test [2], 21.9 µM (active); in test [3], 38.9 µM (active); in test [8] it was 30.6 µM (active); in [9], 61.1 µM (active); in test [12] it was 30.6 µM (active). Also, the Potency in test [13] is 61.1 µM (active); in [16], 24.3 µM (active). Also, the Potency result in test [15], in test [10], in test [11] and in test [14] was “inactive” each time.

Turning to `O=[N+]([O-])c1ccc(CO)cc1`, the Potency entry in [1], in test [2], in test [3], in [4], in test [5] and in test [6] was “inactive” each time. Besides, the Potency result in [15], in test [7], in test [8], in test [10], in [11] and in test [12] was “inactive” in each case. The Potency entry in test [13], in [14] and in [16] was “inactive” throughout. In [17], the molecule was called inactive.

Consider `O=C(CCCCCCCCc1cccnc1)N1CCC(C=C(c2ccccc2)c2ccccc2)CC1`, for which the Potency is 49 µM (active) in test [1]; 21.9 µM (active) in test [2]; 21.9 µM (active) in test [3]; 27.3 µM (active) in [8]; 17.2 µM (active) in test [18]; 15.4 µM (active) in test [16]. The Potency entry in [4], in test [5], in test [6], in test [10], in [11] and in [13] was “inactive” throughout. In [14], the Potency result is “inactive”. Besides, in [17], the outcome was inactive.

For the molecule `CCCCCCCCCCCCS(=O)(=O)Cl`, in [1], the activity change, negative = cytotoxic was 1.02% [at 15.8 µM]. The activity change, negative = cytotoxicity in test [2] is 12.2% [at 15.8 µM]; in test [3] it was 8.12% [at 15.8 µM]; in [5], -8.49% [at 15.8 µM]; in test [15] it was -4% [at 19 µM]; in test [11], -1.8% [at 19 µM]. The activity change in test [4] was 2.57% [at 15.8 µM, hits give high values]; in test [14] it was 0.0807% [at 18.9 µM, hits give high values]. The cytotoxicity increase in test [6] is -21% [at 15.8 µM]. Besides, the viability change, negative = cytotoxic is -2.53% [at 19 µM] in test [7], -2.48% [at 19 µM] in test [12] and -1.82% [at 19 µM] in test [13]. Further, the activity, negative = inhibition was 0.127% [at 19 µM] in [8] and -20.1% [at 19 µM] in [16]. In addition, the figures for the activity change, negative = inhibition in [10] and in test [18] were -0.19% [at 19 µM] and 18.4% [at 19 µM], respectively.

With `CC/C(=C(/c1ccc(O)cc1)c1ccc(OCCN(C)C)cc1)c1ccccc1`, the Potency in test [1] was 28.8 µM (active); in [2], 10.2 µM (active); in test [3] it was 14.4 µM (active); in test [6] it was 32.3 µM (active); in test [7], 40.3 µM (active); in test [8] it was 32 µM (active). For the same molecule, the figures for the Potency in test [12], in [13] and in [18] were 18 µM (active), 18 µM (active) and 14.3 µM (active), respectively. Moreover, the Potency entry in test [5], in test [15], in test [10] and in test [14] was “inactive” throughout.

Turning to `CCOC(=O)[C@H](C)O`, the Potency entry in [1], in test [2], in test [3], in test [4], in test [5] and in test [6] was “inactive” each time. Further, the Potency result in test [7], in [10], in test [11], in test [12], in [13] and in test [14] was “inactive” each time. The Potency entry in test [16] was “inactive”. For the same molecule, the molecule was called inactive in [17].
